Reference: publication PMC4336329 (PLoS ONE, 2015)
Out of some 310,000 compounds screened, about 14,000 (4.5%) showed an effect of 50% or more. The effect is printed as a negative number. Shown is part of a subset that was picked to be rich in strong results.

Target: human ether-à-go-go-related gene (hERG) potassium channel (human, UniProt Q12809)
Experiment: primary screen, population patch clamp on CHO cells stably expressing hERG; higher = less effect of the substance
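Also: peak tail current of the secondary pulse compared with the same well before compound.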

human ether-à-go-go-related gene (hERG) potassium channel, sequence (Q12809 whole entry, looked up): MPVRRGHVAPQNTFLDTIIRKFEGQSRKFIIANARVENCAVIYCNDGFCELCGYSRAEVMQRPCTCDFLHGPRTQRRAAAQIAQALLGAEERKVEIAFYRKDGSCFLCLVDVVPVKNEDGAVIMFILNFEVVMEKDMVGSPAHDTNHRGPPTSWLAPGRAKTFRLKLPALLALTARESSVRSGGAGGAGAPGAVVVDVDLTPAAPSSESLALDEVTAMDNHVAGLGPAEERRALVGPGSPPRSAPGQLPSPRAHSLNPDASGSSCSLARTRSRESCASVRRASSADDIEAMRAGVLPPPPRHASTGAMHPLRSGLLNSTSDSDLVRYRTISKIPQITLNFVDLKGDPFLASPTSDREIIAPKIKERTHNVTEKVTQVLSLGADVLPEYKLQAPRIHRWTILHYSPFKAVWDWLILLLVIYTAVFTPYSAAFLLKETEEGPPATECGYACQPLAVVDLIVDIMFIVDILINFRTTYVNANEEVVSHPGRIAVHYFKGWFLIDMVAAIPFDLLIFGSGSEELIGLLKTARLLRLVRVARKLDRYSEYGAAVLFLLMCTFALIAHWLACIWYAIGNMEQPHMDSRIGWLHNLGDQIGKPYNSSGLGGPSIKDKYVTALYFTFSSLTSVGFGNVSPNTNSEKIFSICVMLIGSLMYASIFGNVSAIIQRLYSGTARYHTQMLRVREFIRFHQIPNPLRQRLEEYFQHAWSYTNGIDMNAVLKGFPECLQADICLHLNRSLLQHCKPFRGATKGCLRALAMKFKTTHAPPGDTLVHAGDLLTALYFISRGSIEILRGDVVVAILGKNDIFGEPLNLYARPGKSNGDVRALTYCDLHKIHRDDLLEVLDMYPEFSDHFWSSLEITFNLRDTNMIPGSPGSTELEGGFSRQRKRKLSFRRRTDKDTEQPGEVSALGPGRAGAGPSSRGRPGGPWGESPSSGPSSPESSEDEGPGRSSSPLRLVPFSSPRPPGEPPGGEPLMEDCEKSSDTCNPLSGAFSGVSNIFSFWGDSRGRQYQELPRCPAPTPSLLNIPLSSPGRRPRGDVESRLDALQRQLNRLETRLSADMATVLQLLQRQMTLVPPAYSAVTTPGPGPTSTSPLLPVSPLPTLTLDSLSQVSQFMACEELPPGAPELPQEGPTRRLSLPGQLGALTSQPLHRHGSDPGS

| Structure (SMILES) | hERG current change (%, negative = inhibition) at 10uM |
| --- | --- |
| COc1cccc(OC)c1CN1CCCC(C(=O)c2cccc(Cl)c2)C1 (stereo not shown) | -69% |
| CC(=O)c1ccc(OC(=O)C2CC(=O)N(c3cccc(C)c3)C2)cc1 (stereo not shown) | -1.85% |
| CCN1CCN(CC(=O)Nc2nc3ccccc3s2)CC1.O=CO | -22.7% |
| COc1ccccc1C(=O)Nc1c(C(=O)N(CCN(C)C)Cc2ccco2)oc2ccccc12 | -82.7% |
| CCCCC[C@H]1CN(Cc2ccc(OC)cc2)C(=O)[C@@H]1CC(=O)NCc1ccccc1 | -38.6% |
| Cn1c(SCC(=O)N2CCOCC2)nc2c(c1=O)SCC2 | 15.8% |
| O=C(NN=C1C2CC3CC(C2)CC1C3)c1cccc(S(=O)(=O)N2CCOCC2)c1 | 0.586% |
| CN(Cc1cn(C)nc1-c1ccccc1F)CC1CCN(Cc2ccccc2)CC1 | -15.6% |
| O=C(NCc1ccco1)c1ccc(Cl)c(S(=O)(=O)N2CCc3ccccc32)c1 | -20.6% |
| COCc1ccc(CN2CCC(n3nccc3NC(=O)CCOc3ccccc3)CC2)o1 | -0.748% |
| CCn1c(SCC(=O)Nc2nc(C)c(C)s2)nnc1-c1cccs1 | -73.4% |
| O=S(=O)(Nc1ncccn1)c1ccc(NC(=S)NCc2cccnc2)cc1 | 33.8% |
| O=c1c2ccccc2nc(/C=C/c2ccc3c(c2)OCO3)n1-c1cccc(O)c1 | -7.38% |
| COC(=O)c1ccc(N2CCN(S(=O)(=O)c3ccccc3)CC2)c([N+](=O)[O-])c1 | -14.1% |
| Cc1cccn2c(=O)c3cc(C(=O)NCC4CCCO4)c(=N)n(CCN4CCOCC4)c3nc12 (stereo not shown) | -69.4% |
| COc1ccc(NC(=O)C/C(C)=N/NC(=O)C(=O)NC2CCCCC2)c(OC)c1 | -8.46% |
| COC(=O)C1=C(C)NC2=C(C(=O)CC(C)(C)C2)C1c1cnn(C)c1C (stereo not shown) | 15.6% |
| CN1CCN(c2nc3c(c(=O)[nH]c(=O)n3C)n2Cc2ccc(Cl)cc2)CC1 | -15.5% |
| CCOc1ccc(C(=O)NC2CC(=O)N(c3ccc4c(c3)OCCO4)C2)cc1 (stereo not shown) | -10.1% |
| NC(=O)c1cc(S(=O)(=O)NCc2ccc(F)cc2)cs1 | 3.37% |
| COc1ccc(C(=O)C2CCCN(Cc3cccn3-c3ccc(Cl)cn3)C2)c(OC)c1 (stereo not shown) | -76% |
| Fc1ccccc1CSc1nnc(-c2ccccc2)o1 | -9.31% |

| Structure (SMILES) | hERG current change (%, negative = inhibition) at 10uM |
| --- | --- |
| Cc1ccc(-c2onc(C)c2C)cc1S(=O)(=O)N1CCOc2ccccc21 | 9.26% |
| Cc1c(-c2ccccc2)oc2c(C(=O)N3CCN(c4ccc([N+](=O)[O-])cc4)CC3)cccc2c1=O | -75.4% |
| CCOC(=O)N1CCN(c2cc3nccnc3cc2F)CC1 | -12.5% |
| COCCOC1CCN(C(=O)c2cc(COc3ccc(-n4cncn4)cc3)on2)CC1 | -22.8% |
| CC(C(=O)Nc1ncn[nH]1)N1C(=O)c2ccccc2C1=O (stereo not shown) | 17.4% |
| COc1ccc(-n2c(=O)[nH]cc(C(=O)N3CCc4ccccc43)c2=O)cc1 | 16.2% |
| O=C(NCCCn1ccnc1)c1nn2c(C(F)(F)F)cc(-c3ccccc3)nc2c1Cl | -29.6% |
| Cc1ccc(C(=O)NCCNc2ccc(Cl)cc2[N+](=O)[O-])o1 | -60% |
| CCN(Cc1ccccc1)C(=O)C1CCN(Cc2sccc2C)CC1.O=C(O)C(=O)O | -44.3% |
| COc1ccccc1-c1nnc(C2CCN(S(=O)(=O)c3ccccc3[N+](=O)[O-])CC2)o1 | -45.2% |
| Cc1ccc(-n2c(=O)cc(NCc3cccnc3)[nH]c2=O)cc1 | -65.5% |
| CCN(CCn1cccn1)C(=O)CCc1nnc(CCc2ccccc2OC)o1 | 5.73% |
| Cc1ccc(C)c(N2CCN(C(=O)C3CCCN(S(=O)(=O)c4c(C)noc4C)C3)CC2)c1 (stereo not shown) | -11.1% |
| O=C(C1CCC(CNS(=O)(=O)c2ccccc2)CC1)N1CCCCC1 (stereo not shown) | -1.89% |
| COc1ccc(C(c2sc3nc(C)nn3c2O)N2CCN(Cc3ccccc3)CC2)cc1OC (stereo not shown) | -18.3% |
| COc1ccc(S(=O)(=O)N2CCOCC2)cc1N(C)S(=O)(=O)c1ccc(C)cc1 | 0.666% |
| Cc1cccc(C)c1OCC(=O)N1CC2(C)CC1CC(C)(C)C2 (stereo not shown) | -7.94% |
| Cn1c(=O)cc(SCC(=O)NCCCN2CCOCC2)c2ccc(Cl)cc21 | -3.15% |
| COc1c(C)cccc1C(=O)Nc1cc(Cl)ccc1N1CCOCC1 | 7.1% |
| COc1ccc(CN2CCN(c3ccc(F)cc3)CC2)c(OC)c1OC | -70.2% |
| O=C(C1CCN(CC2CC=CCC2)CC1)N(CCc1ccccc1)Cc1ccccc1 (stereo not shown) | -72% |
